High-throughput results as filed in PubChem.
TROY NFkB inh: blocks TROY-dependent signaling in reporter cells. Q293 LMP1-TROYcd NF-kB luciferase reporter, 4 h. inhibition, % at 10 µM. 0.98% of 360,000 active. AID 1347056;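 active = compounds whose plate-normalised and pattern-corrected inhibition of the luciferase reporter signal at the single screening dose is 50% or more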
EBV LMP1 NFkB: reduces LMP1-driven NF-kappaB luciferase signal; inhibition, % at 12.5 µM; 0.69% of 350,000 active; LMP1-induced NF-kappaB luciferase reporter cells, luminescence; in the data active = inhibition above about 41%;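 note: 0% = neutral control wells and 100% = reference inhibitor control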
HIF-2a inh: HIF-2a inhibition; 786-0 RCC cells HIF-2a reporter, luciferase luminescence, overnight; inhibition, % at 18.8 µM; 0.72% of 360,000 active;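 active = inhibition of the luminescence signal of 40% or more relative to plate controls, in a single-dose primary screen at 18.75 µM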
MITF TRPM1 inh: reduces MITF-dependent TRPM1 promoter luciferase signal. inhibition, % at 12.5 µM. SK-MEL-5 TRPM1 promoter luciferase, 24 h. 0.83% of 330,000 active;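 active = mean inhibition across replicates of 60% or more, whatever share of single replicates reaches that level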
TWEAK Fn14 block: blocks TWEAK-Fn14 interaction in a reporter cell assay; TWEAK-stimulated Fn14 reporter cells, luciferase luminescence, 8 h; inhibition, % at 10 µM; 2% of 360,000 active; AID 1159606; in the data active = inhibition above about 50%
Peg3 prom inh: reduces Peg3 promoter-driven luciferase expression in HeLa | 1.7% of 360,000 active | HeLa PEG-Prom luciferase reporter, luminescence, overnight | inhibition, % at 20 µM | AID 588405;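 active = inhibition of at least 50% at 20 µM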
Active calls of the source: *; . = no result shown. Compounds with a hit are over-represented: about 4% of the library has one in this group of screens.

SMILES	TROY NFkB inh	EBV LMP1 NFkB	HIF-2a inh	MITF TRPM1 inh	TWEAK Fn14 block	Peg3 prom inh
CCOC(=O)c1c(NC(=O)COc2ccccc2C#N)sc2c1CC(C)(C)NC2(C)C	-4	-2	10	53	14	29
Cc1c(CN(C)C)c2c(n1Cc1ccccc1)C(=O)c1ccccc1-2	2	0	2	-23	62*	25
CCOC(=O)C1=C(C)Nc2ccccc2N=C1NC(=O)c1oc2ccccc2c1COC	9	8	4	21	15	65*
COc1ccccc1NS(=O)(=O)c1cc(C(=O)NC2CC(C)(C)NC(C)(C)C2)ccc1Cl	-1	5	2	-11	6	-18
O=C(NCc1ccc(Cl)cc1)c1ccc(CNc2c(N3CCCC3)c(=O)c2=O)cc1	7	-1	51*	1	-21	3
CN(C)c1cccc2c1c(NC(=O)c1ccc(Cl)cc1)nn2C	0	-35	13	45	-29	25
Cc1cccc(C)c1N(CC(=O)Nc1cc(Cl)ccc1Oc1ccccc1)S(C)(=O)=O	52*	0	14	-12	10	12
O=C1C=C(NCCc2cc(Br)c(O)c(Br)c2)C(=O)c2ncccc21	38	18	9	109*	94*	93*
C=C(NC(=O)C(=C)NC(=O)c1csc(C2=NC3c4csc(n4)C4NC(=O)c5csc(n5)C(C(C)(O)C(C)O)NC(=O)C5CSC(=N5)/C(=C/C)NC(=O)C(C(C)O)NC(=O)c5csc(n5)C3(CC2)NC(=O)C(C)NC(=O)C(=C)NC(=O)C(=C)NC(=O)C(C(C)C)NC2C=Cc3c(C(C)O)cc(nc3C2O)C(=O)OC4C)n1)C(N)=O (stereo not given)	-9	65*	64*	94*	6	81*
COc1ccc(C2c3ccc4ccccc4c3Oc3ncn(Cc4ccco4)c(=N)c32)cc1OC (stereo not given)	16	5	-9	27	39	42
COc1ccc(C(CCNCc2ccccc2)c2ccc(F)cc2)cc1 (stereo not given)	19	-4	1	10	-11	37
O=C(NCc1ccccc1)C1C(c2ccccc2)=Nc2ccccc2N1C(=O)c1cccnc1 (stereo not given)	.	.	1	.	.	.
CCOc1ccc(/C=C/C(O)=C2/C(=O)N(C)C3(C)CC2c2ccccc2O3)cc1OC (stereo not given)	19	6	62*	35	30	40
COc1ccc(NC(=O)Nc2cccc3c2O[C@H](CN(C)Cc2ccc(-c4ccccc4)cc2)[C@@H](C)CN([C@H](C)CO)C3=O)cc1	-23	0	-11	23	-15	94*
O=C(CCn1ccc2cc(S(=O)(=O)N3CCCC3)ccc21)NCCc1ccccc1	-4	72*	-3	-5	5	12
Cc1cn(CC(=O)NCCCN2CCCC2=O)c(=O)[nH]c1=O	-21	10	3	-2	11	-17
Oc1ccccc1N1CCN(c2ncnc3scc(-c4ccc(F)cc4)c23)CC1	15	6	23	7	25	49
CCn1c(/C=C/c2cc(Br)ccc2O)nc2ccccc2c1=O	47	-21	22	15	63*	68*
O=C(Nc1ncn[nH]1)c1ccc(Cl)c(Cl)c1	18	0	-11	4	-6	-9
COc1ccc2c(c1)[nH]c1c(=O)n(/N=C/c3ccc(OC)c(CN4CCCC4)c3)cnc12	4	1	-30	-10	-26	-23
COC(=O)C1=C(C)N(Cc2ccccc2)C(=NCc2ccccc2)N[C@H]1c1ccccc1	-6	7	-2	83*	-2	92*
FC(F)(F)c1cnc(NNC(=S)Nc2ccccc2Cl)c(Cl)c1	59*	-1	26	14	51*	40
Cc1c(C(=O)NCC2COc3ccccc3O2)oc2ccc(S(=O)(=O)N3CCOCC3)cc12 (stereo not given)	28	16	4	25	57*	73*
COc1ccc(CN(C)C(=O)C2CCN(C(=O)Nc3ccccc3)CC2)cc1	7	5	10	1	6	-2
O=C(OCCC12CC3CC(CC(C3)C1)C2)c1ccc(NCc2cc(O)ccc2O)cc1	-3	-25	77*	67*	98*	-34
SMILES	TROY NFkB inh	EBV LMP1 NFkB	HIF-2a inh	MITF TRPM1 inh	TWEAK Fn14 block	Peg3 prom inh
CC(C)(C)c1ccc(C(O)c2ncc(-c3cccc(F)c3)[nH]2)cc1 (stereo not given)	-28	.	-37	.	23	-11
CN(C)c1ccc(-c2nnc(-c3ccccc3F)o2)cc1	8	-18	-140	4	38	-151
COC(=O)CC1COc2ccccc2N1C(=O)/C=C/c1ccccc1 (stereo not given)	-13	6	-44	-15	-11	-28
O=C(O)COc1ccccc1/C=N/NC(=O)CSc1nnc(SCc2ccccc2)s1	1	-5	-12	0	13	-2
COc1ccc(S(=O)(=O)Nc2ccc3c(c2)C(=O)N([C@H](C)CO)C[C@H](C)[C@@H](CN(C)C(=O)Nc2c(C)noc2C)O3)cc1	17	-1	14	5	4	-2
O=C(Nc1nc2ccccc2s1)c1ccc(OCC2CCCO2)cc1 (stereo not given)	78*	7	-96	16	93*	-33
COc1cc(OC)cc(-c2noc(-c3csc([C@@H]4C[C@H](O)[C@@H](CO)O4)n3)n2)c1	-53	.	-198	.	-8	-173
Cc1ccc2c(c1)c1c(n2CC(O)CNC2CCCC2)CCCC1 (stereo not given)	-8	-35	-2	14	-22	61*
CCCCCCCCNCCS(=O)(=O)NCc1ccccc1	10	-2	-7	-3	-30	64*
CC(=O)Nc1ccc(-c2nn[nH]n2)cc1	1	10	15	9	3	4
CCOc1ccc(CN2CCN(Cc3cccn3-c3nccs3)CC2CCO)cc1 (stereo not given)	-1	-3	12	0	-13	6
Cc1ccc(-c2cnc3cc(C)nn3c2)cc1	18	32	-86	2	74*	-81
C#CCn1c(=O)c2c(ncn2C)n(C)c1=O	-12	44*	0	3	-11	4
CCN1CCN(CCCNC(=O)c2ccc(/C=C3/Oc4ccccc4N(Cc4cccc(C)c4)C3=O)cc2)CC1	9	-1	4	76*	-124	75*
Cc1cc(C)c(NC(=O)c2cccc(NC(=O)c3ccco3)c2)c(C)c1	-3	6	18	-7	-10	73*
Cc1cc(N2C(=O)C=CC2=O)c([N+](=O)[O-])cc1C	3	-7	51*	32	-3	105*
COC(=O)c1ccccc1NC(=O)Nc1ccc(C(=O)N2CCCC2)cc1	10	16	35	6	14	58*
O=C(OCc1ccccc1)N1CCCCC1c1c(Cl)cccc1Br (stereo not given)	8	.	11	.	-2	16
CC(=O)N1CCN(CC(=O)Nc2ccc([N+](=O)[O-])cc2Br)CC1	-2	3	0	10	-10	29
COc1ccc2nc(NC(=O)c3ccco3)sc2c1	35	16	-45	11	81*	-88
